Bioassay records as filed in PubChem BioAssay.
LmPK inhibitor = blocks Leishmania mexicana pyruvate kinase activity | Q27686 | purified LmPK, Kinase-Glo ATP luminescence, 1 h | Potency, µM (series often up to 57.5 µM), without a hit: top-dose activity change, negative = inhibition, hits mostly inhibitors | actives 0.37% (n = 290,000) | AID 1721; also: potency is read from the fitted curve at half-maximal effect; % is scaled to controls: 0 for no effect and ±100 for the full control effect
Target sequence (Q27686 whole entry, looked up): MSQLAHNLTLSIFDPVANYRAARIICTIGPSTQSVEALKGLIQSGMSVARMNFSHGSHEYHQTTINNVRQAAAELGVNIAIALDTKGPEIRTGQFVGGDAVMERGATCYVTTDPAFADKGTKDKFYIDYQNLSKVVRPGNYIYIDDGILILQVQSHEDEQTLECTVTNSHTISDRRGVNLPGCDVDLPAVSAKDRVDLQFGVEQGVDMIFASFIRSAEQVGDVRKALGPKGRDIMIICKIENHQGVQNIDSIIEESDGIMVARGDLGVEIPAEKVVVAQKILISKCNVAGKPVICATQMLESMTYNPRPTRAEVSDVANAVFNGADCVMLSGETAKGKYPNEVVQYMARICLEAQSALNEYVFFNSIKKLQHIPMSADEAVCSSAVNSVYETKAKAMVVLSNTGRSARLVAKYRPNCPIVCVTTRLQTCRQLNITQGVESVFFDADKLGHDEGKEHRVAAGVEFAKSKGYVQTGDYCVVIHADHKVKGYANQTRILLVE
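Kinase-Glo luminescence read after 1 h RT reaction of 0.1 nM LmPK with 0.5 mM PEP and 0.1 mM ADP. Activity scaled between uninhibited and enzyme-free controls.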
NS1 function inh = inhibitors of influenza NS1 protein function | Potency, µM (titrated, usually from 46.1 µM), without a hit: top-dose activity, positive = more growth | actives 0.4% (n = 270,000) | AID 2326; calls by dose curve; also: potency is read from the fitted curve at half-maximal effect; actives are rising curves; nearly all actives have a fitted effect of over 50% in size
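Compounds were scored for reversing the slow growth caused by influenza A NS1 in S. cerevisiae, measured by optical density at 600 nm. Assay medium contained 2% galactose at pH 6.0; NS1-free yeast of the same strain were the positive control.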
RE007 growth inh = less growth of the S. pombe RE007 Vpr strain; S. pombe RE007 Vpr strain, BacTiter-Glo ATP luminescence, 24 h; Potency, µM (titrated, usually from 92.2 µM), without a hit: at the top dose activity change, negative = less growth, hits mostly inhibitors; actives 0.21% (n = 360,000); AID 651644; active = well fitted falling curve with a large enough effect; inconclusive = small, poorly fitted or top-dose-only effect; inactive = no such curve, though single readings can be large or run the other way; also: potency is read from the fitted curve at half-maximal effect; % is scaled to controls: 0 for no effect and ±100 for the full control effect; nearly all actives have a fitted effect of over 50% in size
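Fission yeast strain RE007, carrying one chromosomally integrated HIV-1 vpr copy, was seeded at OD 0.01 in PMG+AL medium with 23 nL pinned compound. After 24 h at 30 °C and 99% humidity, viability was read by BacTiter-Glo luminescence.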
TbPYK inhibitor = T. brucei pyruvate kinase inhibition. actives 0.12% (n = 410,000). Potency, µM (top dose mostly 76.8 µM), inactives show top-dose activity, negative = inhibition, most hits filed as inhibitors. AID 624173. TbPYK enzyme, Kinase-Glo Plus ATP luminescence, 45 min; also: potency is read from the fitted curve at half-maximal effect; % is scaled to controls: 0 for no effect and ±100 for the full control effect; nearly all actives have a fitted effect of over 50% in size
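Luminescence from Kinase-Glo Plus, added after a 45-minute room-temperature reaction, served as the end-point read-out. The enzyme and substrate were preincubated with compound before ADP (130 uM final) initiated turnover. Concentration-effect curves came from normalized qHTS data.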
NS1 inh valid = influenza NS1 function inhibition validation; shares compounds with NS1 function inh; influenza NS1 function cell assay, 15-point titration; activity change, negative = inhibition, % at 32.9 µM; 1,400 tested, under 10 active; AID 492980; calls by dose curve; also: 0% is about no effect
* hit, by the source's call; ? = inconclusive; . = not tested or not shown. Hits are enriched below; roughly 0.77% of the tested compounds scored in any of these assays. Unless noted, calls follow the shape of the dose curve; as a rule, active = well fitted curve in the direction sought with a large enough effect; inconclusive = small, poorly fitted or top-dose-only effect, or another doubt; inactive = no such curve, though single readings can be large; an effect the other way counts as inactive or inconclusive.

SMILES	LmPK inhibitor	NS1 function inh	RE007 growth inh	TbPYK inhibitor	NS1 inh valid
O=C(CCC(=O)N(CC(=O)NC1CCCCC1)Cc1cccs1)Nc1nccs1	2%	6.3µM*	-6%	-8%	8
CC1CCCN(CCCNC(=O)c2cc(Sc3ccc(F)cc3)nc3ccccc23)C1 (stereo not drawn)	.	.	.	-10%	.
N/C(=N\OC(=O)c1cc(Cl)ccc1Cl)c1cccnc1	0%	-15%	-5%	0%	.
O=C(O)CCC(=O)N1CCc2cc(S(=O)(=O)NC3CCCc4ccccc43)ccc21 (stereo not drawn)	0%	3.5µM*	11%	0%	20
COc1ccc(CNC(=O)Cc2c(C)c3cc4c(C)coc4cc3oc2=O)cc1	.	.	.	2%	.
Cc1ccccc1C1C2=C(Nc3[nH]n(-c4ccccc4)c(=O)c31)c1ccccc1C2=O (stereo not drawn)	-9%	11µM*	.	.	-22
COc1ccc(/C=N/n2c(-c3n[nH]c4c3CCC4)n[nH]c2=S)cc1	-19%	1%	0%	?	.
Cc1cc(C)cc(NC(=O)C(Cc2ccccc2)N2Cc3ccccc3C2=O)c1 (stereo not drawn)	.	.	.	-10%	.
CCCCCCn1c(-c2ccco2)nc2oc3cc(OC)ccc3c(=O)c2c1=O	-5%	13µM*	-5%	-29%	-37
CN(C(=O)COC(=O)CCc1c[nH]c2ccccc12)C(c1ccccc1)c1ccccc1	6%	8.9µM*	-12%	5%	-14
Cc1cc2cc(CN3C(=O)c4ccccc4C3=O)ccc2[nH]1	9%	?	14%	-1%	21
CC(=O)Nc1cccc(-c2nnc(SCC(=O)c3cc([N+](=O)[O-])ccc3Br)o2)c1	.	.	.	0%	.
O=C(c1ccccc1F)N1c2nc(-c3ccco3)nn2C2(CCCCC2)[C@@H]2CCCC[C@@H]21	.	.	.	-19%	.
Cc1sc(NC(=O)c2sc3nc4c(C)cccc4cc3c2N)c(C#N)c1C	-3%	?	-4%	-13%	5
CCN1C(=O)[C@H]2[C@@H](c3ccc(C)cc3)N3C(=O)N(c4ccc(OC)cc4)C(=O)[C@@]3(C)[C@H]2C1=O	6%	7%	-4%	-1%	.
CCOc1ccc(S(=O)(=O)N2CCC(N3CCN(Cc4ccc(F)cc4)C(=O)C3=O)CC2)cc1	.	.	.	1%	.
O=C(CCN1CCN(c2ccccc2)CC1)c1ccc(Br)cc1	1%	-43%	?	1%	.
COc1cc(C(C(=O)NC2CCCCC2)N(C(=O)c2snc(C(N)=O)c2N)c2ccc(C)cc2)ccc1O (stereo not drawn)	0%	?	1%	-9%	-14
Cc1ccc(CNC(=O)C2CCCN(S(=O)(=O)c3c(C)n[nH]c3C)C2)cc1 (stereo not drawn)	2%	-4%	1%	1%	.
CCOCCCNC(=O)c1cc2c(=O)[nH]c3ccccc3c2n1C	.	.	.	3%	.
Cc1onc(-c2ccccc2)c1C(=O)Nc1nnc(N(C)Cc2ccccc2)s1	0%	7.9µM*	3%	-7%	13
Cc1ccc(COC(=O)c2ccc(-c3nnn(Cc4ccc(C)cc4)n3)cc2)cc1	.	.	.	3%	.
Cc1ccc(-n2nc3c(c2NC(=O)c2ccc4c(c2)OCO4)CS(=O)C3)cc1 (stereo not drawn)	7%	-4%	11%	-5%	.
Cc1ccc(S(=O)(=O)N(Cc2ccccc2)c2ccccc2C(=O)Nc2ccccc2C(=O)NCc2ccco2)cc1	-1%	7.9µM*	-2%	-3%	-20
COc1cc(/C=N/NC(=S)N/N=C/c2cc(OC)c(OC)c(OC)c2)cc(OC)c1OC	0%	11µM*	0%	11%	18
SMILES	LmPK inhibitor	NS1 function inh	RE007 growth inh	TbPYK inhibitor	NS1 inh valid
Fc1ccc(-c2nc3ccncc3[nH]2)cc1	?	8%	-20%	-19%	.
COc1ccc(/C=C(\NC(=O)c2ccc(OC)cc2)C(=O)Nc2ccc(C(=O)O)cc2)cc1	-7%	1%	-11%	-1%	.
CNC(=O)c1ccccc1S(=O)(=O)c1ccccc1C#N	11%	?	4%	5%	22
CC(NC(=O)/C(C#N)=C/c1ccco1)c1ccccc1 (stereo not drawn)	0%	-5%	6%	1%	.
Cc1cc(C)c(Cn2c(C(O)c3ccccc3)nc3ccccc32)c(C)c1 (stereo not drawn)	.	.	.	2%	.
O=C(CN1C(=O)CSc2ccccc21)N1CCc2ccccc21	-2%	?	-6%	-7%	4
CC(C)(C)NC(=O)C(c1ccsc1)N(CCc1ccccc1)C(=O)Cn1nnc2ccccc21 (stereo not drawn)	1%	?	5%	-4%	5
N#Cc1c(Cl)nc(SCc2ccccc2)nc1-c1ccccc1	7%	?	.	.	-16
O=C1c2cccc(O)c2C(=O)c2c(O)cccc21	3%	-13%	.	-3%	.
N#CC1=C(N)NC(SCC(=O)O)=C(C#N)C12CCCC2	4%	2.2µM*	13%	0%	0
CNC(=S)N1N=C(c2ccc(Br)cc2)CC1c1ccc(OC)cc1 (stereo not drawn)	1%	22µM*	9%	-10%	-32
CSCCC(NC(=O)C1CCCCC1)C(=O)Nc1ccc(F)c(Cl)c1 (stereo not drawn)	.	.	.	2%	.
O=C(Nc1ccc(S(=O)(=O)Nc2nccs2)cc1)c1cc(-c2ccccc2)nc2ccccc12	-1%	11µM*	-11%	-1%	1
Cc1onc(-c2c(F)cccc2Cl)c1C(=O)NC1C(=O)N2C1SC(C)(C)C2C(=O)O (stereo not drawn)	.	.	.	-2%	.
CC(=O)c1cccc(NS(=O)(=O)c2ccc(N/C=C/C(=O)c3ccc(F)cc3)cc2)c1	5%	?	1%	1%	-20
O=C(c1cnn2c(C(F)(F)F)cc(-c3cccs3)nc12)N1CCN(C(c2ccccc2)c2ccccc2)CC1	-2%	16µM*	9%	6%	7
COc1cccc(-c2nc(N3CCC(C)CC3)c3ccccc3n2)c1O	2%	20µM*	-28%	-21%	-29
N#CCC(=O)Nc1sc2c(c1C(N)=O)CCCC2	7%	8.9µM*	5%	-3%	18
CCC1c2ccc(C)n2CCN1C(=O)Nc1ccccc1OC (stereo not drawn)	7%	16µM*	-13%	1%	3
Cc1cccc2sc(NNC(=O)c3ccc(S(=O)(=O)N4CCc5ccccc5C4)cc3)nc12	-2%	13µM*	-1%	?	?
O=C(O)CC/C(=C\c1cc([N+](=O)[O-])ccc1Cl)c1nc2ccccc2s1	0%	6%	19%	-7%	.
CC1(O)CCC2C3CCC4=CC(=O)CCC4(C)C3(F)C(O)CC21C (stereo not drawn)	.	.	.	-3%	.
C=CCNC(=S)NNC(=O)c1cc(O)ccc1O	2%	4%	16%	-14%	.
COc1ccc(-c2nn(-c3ccccc3)cc2/C=N/NC(=O)c2cccc(S(=O)(=O)Nc3ccccc3OC)c2)cc1	2%	10µM*	6%	0%	5
CCc1ccc(NC(=O)CSC2=Nc3ccccc3C3=NC(CC(=O)NCc4ccc5c(c4)OCO5)C(=O)N23)cc1 (stereo not drawn)	.	.	.	-2%	.
